The list is not random: actives were taken first. Their share in the collection is about 12%.
L3MBTL1 inh – qHTS Assay for the Inhibitors of L3MBTL1 | 0.66% of 230,000 active | Potency, µM (top dose mostly 57.1 µM), actives largely listed as inhibitors | AlphaScreen L3MBTL1–H3K9me1 peptide binding | AID 485360, 2010; note: nearly all actives have a fitted effect of over 60% in size
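L3MBTL1 (50 nM) pre-complexed 30 min with biotinylated H3(1-15)K9me1 peptide (75 nM), then compounds added for 30 min at room temperature; AlphaScreen streptavidin donor/nickel chelate acceptor beads (10 ug/mL final) read after 30 min dark incubation.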
JMJD2A Tudor inh – qHTS Assay for Inhibitors of JMJD2A-Tudor Domain; Lysine-specific demethylase 4A (Homo sapiens), O75164; AlphaScreen JMJD2A-Tudor / H3K4me3 peptide binding; Potency, µM (titrated, usually from 114 µM), most hits filed as inhibitors; 4.4% of 390,000 active; AID 504339, 2011; note: nearly all actives have a fitted effect of over 50% in size
G9a block – qHTS Assay for Inhibitors of Histone Lysine Methyltransferase G9a; Potency, µM (highest dose often 102 µM), usual class: inhibitors; AID 504332, 2011; 8.8% of 350,000 active; Histone-lysine N-methyltransferase EHMT2 (Homo sapiens), Q96KQ7; G9a H3K9 monomethylation, AlphaScreen, 2 h; note: nearly all actives have a fitted effect of over 75% in size
Target sequence (Q96KQ7 913-1193 limits assumed): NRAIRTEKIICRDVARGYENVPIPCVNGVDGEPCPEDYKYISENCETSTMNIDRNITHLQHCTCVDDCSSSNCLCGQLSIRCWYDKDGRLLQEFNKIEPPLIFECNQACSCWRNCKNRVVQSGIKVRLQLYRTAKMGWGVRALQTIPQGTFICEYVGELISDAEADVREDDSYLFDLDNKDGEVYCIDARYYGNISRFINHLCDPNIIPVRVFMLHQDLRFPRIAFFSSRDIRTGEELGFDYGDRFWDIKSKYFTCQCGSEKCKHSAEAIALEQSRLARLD
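Quantitative HTS format: methyltransferase activity on a biotin-tagged H3K9 peptide is measured by AlphaScreen, using a rabbit anti-monomethyl-H3K9 antibody with streptavidin donor and anti-IgG acceptor beads. Final levels are 20 nM enzyme, 500 nM peptide, 20 uM SAM; 2 h RT.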
Sfp PPTase inh – qHTS Assay for Inhibitors of Bacillus subtilis Sfp phosphopantetheinyl transferase (PPTase). 3.5% of 310,000 active. 4'-phosphopantetheinyl transferase ffp (Bacillus subtilis), Q9F4F7. Biochemical Sfp PPTase activity, qHTS. Potency, µM, hits mostly inhibitors;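 note: the enzyme is Sfp with the accession as filed and its product quenches rhodamine fluorescence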
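Buffer: 50 mM Hepes-Na pH 7.6, 10 mM MgCl2, 0.01% Nonidet P-40, 0.01% BSA. Enzyme 15 nM, pre-exposed to compound 15 min; substrates then added and fluorescence change tracked over 30 min.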
BAZ2B block – qHTS Assay for Inhibitors of BAZ2B | AlphaScreen BAZ2B-H3K14Ac peptide displacement | Potency, µM (series often up to 114 µM), actives largely listed as inhibitors | Bromodomain adjacent to zinc finger domain protein 2B (Homo sapiens), Q9UIF8 | 4.4% of 360,000 active | AID 504333, 2011; note: nearly all actives have a fitted effect of over 60% in size
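BAZ2B (50 nM) with biotin-H3(5-23)K14Ac peptide (50 nM) in PBS pH 7.4, 0.01% Tween-20, preformed 30 min, then compound 30 min at room temperature; top concentration 110uM. AlphaScreen streptavidin donor/nickel chelate acceptor beads (10 ug/mL final), 20 min dark, signal read.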
HP1b chromo inh – HTS for Inhibitors of HP1-beta Chromodomain Interactions with Methylated Histone Tails; AlphaScreen HP1-beta / biotin-H3K9me3 peptide binding; AID 540317, 2011; 0.56% of 390,000 active; Potency, µM (top dose mostly 114 µM), actives largely listed as inhibitors; Chromobox protein homolog 1 (Homo sapiens), P83916; note: nearly all actives have a fitted effect of over 70% in size
Target sequence (P83916 whole entry, looked up): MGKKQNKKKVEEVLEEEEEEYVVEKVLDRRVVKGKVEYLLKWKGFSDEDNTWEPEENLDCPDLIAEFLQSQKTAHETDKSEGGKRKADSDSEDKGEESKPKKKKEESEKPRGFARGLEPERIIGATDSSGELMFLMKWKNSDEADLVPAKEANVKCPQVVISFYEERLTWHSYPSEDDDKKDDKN
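AlphaScreen: HP1-beta (50 nM) preformed 30 min with biotin-H3(1-18)K9me3 peptide (50 nM) in PBS pH 7.4, 0.01% Tween-20. Compound added for 30 min at RT, then streptavidin donor/nickel chelate acceptor beads (10 ug/mL) for 30 min.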
Numbers stand for hits; - = inactive; ? = inconclusive; . = not tested or not shown; ! = a repeat was not active; [ ] = dose if it differs, or a comment. Calls come from the whole dose curve; as a rule, active = well fitted curve in the direction sought with a large enough effect; inconclusive = small, poorly fitted or top-dose-only effect, or another doubt; inactive = no such curve, though single readings can be large; an effect the other way counts as inactive or inconclusive.

SMILES	L3MBTL1 inh	JMJD2A Tudor inh	G9a block	Sfp PPTase inh	BAZ2B block	HP1b chromo inh
CCC[C@H](NC(=O)[C@H](CC(C)C)N(C)C(=O)CNC(=O)[C@@H](NC(=O)[C@H](Cc1ccccc1)NC(=O)[C@H](CCCCN)NC(=O)[C@@H](N)CC(=O)O)C(C)C)C(N)=O	.	.	.	-	.	.
CCCCOc1ccccc1CC1C(=O)Nc2ccc(Br)cc21 (stereo not drawn)	.	-	-	.	-	-
COc1ccc(C(=O)NC(=S)N(C)C2CCCCC2)cc1Br	.	?	-	-	?	-
COc1ccc(C2/C=C\CN(S(=O)(=O)c3ccc(C)cc3)C(Cc3ccccc3)C(=O)N2Cc2ccc(F)cc2)cc1 (stereo not drawn)	.	-	.	-	.	-
Cc1ccc(-n2ncc(C(=O)Nc3ccc4c(c3)OCO4)c2C2CCN(C(=O)OC(C)(C)C)CC2)c(C)c1	.	32µM	?	.	?	-
COC(=O)c1[nH]c2cc(OC)c(OC)cc2c1/C=N/Nc1ccccc1	.	-	35µM	-	-	-
Cc1ccc(/C=N/n2c(-c3ccc(Cl)cc3)n[nH]c2=S)o1	-	?	.	-	-	-
Cn1nc(-c2ccccn2)nc2c(=O)n(C)c(=O)nc1-2	.	11.2µM	14.1µM	50.1µM	10µM	-
O=C(N/C(=C/c1ccco1)C(=O)N1CCc2ccccc21)c1ccco1	-	?	-	40µM	?	-
C/C(=N\NC(=O)CCCNc1ccccc1)c1ccncc1	-	-	?	-	-	-
COc1ccc(S(=O)(=O)N(CC(=O)N(C)Cc2ccccc2)c2ccc(Cl)cc2)cc1	.	-	-	.	-	-
CCCCc1ccc(C(=O)N/C(=C\c2ccc(C)cc2)C(=O)NC2CCCCC2)cc1	.	-	-	.	-	-
O=S(=O)(c1ccc(Cl)s1)N1CCN(CCc2ccccc2)CC1	.	-	.	-	-	-
CC(=O)Nc1ccc(S(=O)(=O)NCCC(=O)NCc2ccncc2)cc1	-	-	-[2.33 µM]	.	-	-
OCCN1CCN(CC/C=C2/c3ccccc3Sc3ccc(C(F)(F)F)cc32)CC1	-	?	11µM!	?	?	-
COc1ccc(C(C)C)cc1S(=O)(=O)NCc1ccccn1	-	2.24µM	-[12.7 µM]	-	-	-
COc1cccc(-n2c(Cn3nc(C(F)F)cc3C(F)F)n[nH]c2=S)c1	-	45µM	8.9µM	-	-	-
O=C(CSc1nc2ccccc2s1)Nc1cc(S(=O)(=O)N2CCOCC2)ccc1O	-	50.1µM	?	-	?	-
CC(=O)/C(=N/Nc1ccccc1)Sc1nnc(C(O)c2ccccc2)n1-c1ccccc1 (stereo not drawn)	-	-	45µM	-	?	-
OCC[C@H]1C[C@H](O)[C@@H](O)[C@]2(Cc3ccccc3CCO2)O1	-	-	-[2.33 µM]	.	-	-
O=C/C=C/c1ccc(O)cc1	.	.	.	-	.	.
Cc1cc(C)nc(NN2C(=O)/C(=C/c3ccccc3)SC2=S)n1	-	-	40µM	32µM	-	-
COC(=O)[C@@]1(Cc2ccc(OC)cc2)[C@H]2c3cc(C(=O)N4CCCC4)n(CCN4CCNC4=O)c3C[C@H]2CN1C(=O)c1ccccc1	-	.	79µM	-	-	.
Cc1cccc(N2CCN(C(=O)Cn3ncc4c5ccccc5n(C)c4c3=O)CC2)c1C	.	-	-	.	-	-
C=CCc1ccc(OCCCNC2CCCC2)c(OC)c1	.	79µM	.	.	.	?

From PubChem
